# Screening data: PubChem BioAssay, several laboratories
# A selection: hits, their analogues and other compounds. The true share with any hit is near 5.3%.
# ALR inh: inhibitors of human sulfhydryl oxidase ALR; hit rate 3.8% among 290,000; purified ALR, DTT oxidation, H2O2 HRP-luminol luminescence; AID 485317; inhibition, % (no concentration beside the values);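 active = mean replicate inhibition above about 79%, with every replicate also reaching it, limit read from the data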
# Target sequence (P55789 whole entry, looked up): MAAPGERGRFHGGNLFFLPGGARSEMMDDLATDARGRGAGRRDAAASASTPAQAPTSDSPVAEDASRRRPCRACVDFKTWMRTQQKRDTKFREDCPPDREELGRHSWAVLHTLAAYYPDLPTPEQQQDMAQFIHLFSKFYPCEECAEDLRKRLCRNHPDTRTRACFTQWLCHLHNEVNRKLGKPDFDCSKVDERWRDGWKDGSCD
# HIF act: HIF pathway transcriptional activation; U2OS HRE-luciferase reporter, luminescence; normalized: DMSO 0%, desferrioxamine 100%; activation, % at 7.5 µM (by protocol); hit rate 0.32% among 300,000;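 active = mean activation of at least 10% of the iron chelator positive control signal, with at least half of replicates also reaching 10%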
# Mot1-301 SUMO: blocks SUMOylation pathway, rescuing yeast Mot1-301 growth; S. cerevisiae Mot1-301 growth rescue, ATP luminescence, 38.5C; percent above DMSO median, 100 means doubled; growth rescue, % at 18.8 µM; hit rate 1% among 320,000;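 active = every valid replicate shows activation above 250% relative to neutral control wells; inactive = the rest, any valid replicate at or below 250%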
# PfM18AAP inh-1: PfM18AAP enzyme inhibition; recombinant PfM18AAP, H-Glu-NHMec fluorogenic cleavage; inhibition, % at 7.35 µM; hit rate 1.2% among 290,000; AID 1822;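 active = inhibition above the campaign mean inhibition over all tested compounds plus 3 SD, cut at about 28% in these data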
# PfM18AAP inh-2: PfM18AAP inhibition, confirmation; shares compounds with PfM18AAP inh-1; recombinant PfM18AAP, H-Glu-NHMec fluorogenic cleavage; inhibition, % at 7.35 µM; hit rate 28% among 2,400;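 active = mean inhibition over replicate wells above the hit cutoff set for the earlier primary screen, cut at about 29% in these data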
# CTSL1 counter: counter-screen for PFM18AAP inhibitors: confirmation of human cathepsin L inhibitors; purified cathepsin L1, Z-Leu-Arg-MCA fluorescence; inhibition, % at 5.96 µM; AID 2178; 2,400 tested, under 10 active; shares compounds with PfM18AAP inh-1;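 active = average inhibition across replicates above the hit cutoff set in the earlier primary screen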
# Numbers stand for hits; – = inactive; ? = inconclusive; · = no result shown.
SMILES,ALR inh,HIF act,Mot1-301 SUMO,PfM18AAP inh-1,PfM18AAP inh-2,CTSL1 counter
COc1cc(NC(=O)NNC(=O)c2cc3occc3n2C)cc(OC)c1OC,–,–,–,60.3,30.5,–
C=CCC[C@@H](Cc1ccc(F)cc1)C(=O)OCCNC(=O)[C@H](CC=C)CC(=O)NCCO,–,·,–,·,·,·
O=C(O)CC1CCC(=C(Cl)Cl)C1 (stereo not given),–,·,–,64.2,–,–
CCN(CC)c1ccc(/C=N/n2c(=S)[nH]nc(C)c2=O)cc1,–,–,–,35,–,–
CN=c1scc(-c2ccco2)n1/N=C/c1ccc(O)c(O)c1,·,–,·,59.0,51.4,–
CC1CCN(S(=O)(=O)c2ccc(C(=O)N3CCOCC3)cc2)CC1,–,–,–,–,·,·
CCOc1ccc(Cn2ccnc2)cc1[N+](=O)[O-],·,–,–,–,·,·
O=C(CSc1ncn[nH]1)Nc1ccc(Cl)c(S(=O)(=O)N2CCOCC2)c1,–,–,–,57.3,51.7,–
C=Cc1ccc(Cn2c(=O)n(CCCOC)c(=O)c3sccc32)cc1,–,–,–,–,·,·
COc1c(Cl)cc(Cl)cc1C(=O)Nc1ccc(NC(C)=O)cc1,·,–,·,–,·,·
Cc1cc(C)c(NC(=S)NCC2CCN(C(C)c3ccccc3)C2)c(C)c1 (stereo not given),–,–,–,53.0,–,–
Cn1c(=O)c2ccccc2n2c(CCl)nnc12,–,–,–,–,·,·
COc1ccc(-c2oc3ccccc3c(=O)c2OC(C)=O)cc1,·,–,–,–,·,·
CC(/C=N/n1c(-c2cc(C)[nH]n2)n[nH]c1=S)=C\c1ccco1,97.6,–,–,35.5,–,–
CCc1nc2ccccc2n1Cc1ccc(OC)c(OC)c1,–,–,–,–,·,·
Oc1ccccc1N=Cc1c(O)ccc2ccccc12,·,–,·,31,–,–
Cc1c(C(=O)O)cccc1-c1ccc(/C=N/n2cnnc2)o1,·,–,–,34.9,–,–
O=C(CSc1ncn[nH]1)c1ccc(OC(F)F)cc1,–,–,–,39.0,–,–
COc1ccc(-n2c(SCC(=O)NCc3cccs3)nc3[nH]ncc3c2=O)cc1,–,–,–,52,34,–
COc1cc(/C=C/C(=O)OCC(=O)Nc2oc(C)c3c(C)n[nH]c(=O)c23)ccc1OC(F)F,–,–,–,·,·,·
Cc1ccc(C(=O)NNC(=S)NC(=O)c2ccccc2)cc1,–,–,–,·,·,·
CCN1CCN(C(=O)C(C)Nc2cc(Cl)c(OC)cc2OC)CC1 (stereo not given),–,–,–,–,·,·
Cc1ccccc1-c1nc(CS(=O)CC(=O)NC(C)CCc2ccccc2)c(C)o1 (stereo not given),–,–,–,–,·,·
COc1ccc(Cl)cc1NC(=S)N1CCN(C(=O)C2CCCO2)CC1 (stereo not given),–,·,–,–,·,·
CCOC(=O)C1=C(O)/C(=C\c2ccc(O)c(OCC)c2)N=C1C,95,–,–,40,–,–
SMILES,ALR inh,HIF act,Mot1-301 SUMO,PfM18AAP inh-1,PfM18AAP inh-2,CTSL1 counter
O=c1oc2ccccc2nc1/C=C(\O)c1ccccc1,–,–,–,–,·,·
Fc1ccccc1/C=N/Nc1ncnc2nc[nH]c12,–,–,–,33,–,–
O=C(c1ccc(NS(=O)(=O)c2cccc3cccnc23)cc1)N1CCCCC1,–,–,–,–,·,·
Cc1ccc(NC(=O)CCNC(=O)Cn2cnc3ccccc3c2=O)cc1F,–,–,–,–,·,·
O=C(CSc1ncn[nH]1)Nc1nnc(-c2ccccc2)s1,–,–,–,63.9,65.7,–
CCOc1cccc2cc(-c3nnc(NCc4ccco4)s3)c(=O)oc12,–,–,–,32.5,–,–
O=C(NNC(=O)c1cc(Cl)ccc1O)c1cccs1,·,–,–,34.8,–,–
CCCCn1c(N)c(N(CCOC)C(=O)c2c(-c3ccccc3)noc2C)c(=O)[nH]c1=O,–,–,–,·,·,·
O=C(COC(=O)CCc1c[nH]c2ccccc12)Nc1ccccc1C(F)(F)F,–,·,–,·,·,·
O=C(N/N=C/c1sc(=O)[nH]c1-[n+]1ccc2ccccc2c1)c1ccccc1[O-],·,–,–,32.0,–,–
COc1ccc(OCC(=O)Nc2ccc3c(c2)nc2n3CCSC2)cc1,–,–,–,–,·,·
CN1CCN(c2ccc(C(F)(F)F)cc2NC(=O)c2ccco2)CC1,–,–,–,–,·,·
COc1ccc(-c2cc(OC)c3c(C)oc(C)c3c(=O)c2)cc1OC,–,–,–,–,·,·
O=C(NNC(=O)c1ccc2ccccc2c1O)Nc1ccc(F)cc1,–,–,–,33.6,–,–
CCN(CC)S(=O)(=O)c1ccc(N/N=C/c2cc(OC)ccc2O)nc1,·,?,–,56.6,–,–
